Structures can show the parent of a compound that is named as a salt. Screen size: about 1,700 compounds; about 15 (0.9%) showed activity.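 How the source made its calls: active = infection cut by 80% or more with cell growth above 90% in both runs; inactive = the rest.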 What follows is part of a selection rich in actives, with near analogues and random picks from the rest.
tested on: HSV-1 strain 17 YFP-ICP4 in A549; test: HSV-1 infection relative to DMSO (ICP4-YFP per H2B-RFP signal); higher = more viral infection (less antiviral activity), active = hit call of the paper; conditions: 10 µM; 48 h; MOI: 0.1
Experimental: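 Selleck FDA-approved library (L1300) screened in duplicate at 10 µM on A549 H2B-mRuby cells in 384-well plates, infected with HSV-1 strain 17 YFP-ICP4 at MOI 0.1 one hour before drug addition. Imaged after 2 days at 37°C. Cell growth (H2B-RFP) and infection (ICP4-YFP) are expressed as % of DMSO-treated wells. Hits: growth >90% and infection <20% of DMSO.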

Row | Compound | HSV-1 infection
1 | CCCCCCCCCC(=O)N[C@H]1[C@H](Oc2c3cc4cc2Oc2ccc(cc2Cl)[C@@H](O[C@@H]2O[C@H](CO)[C@@H](O)[C@H](O)[C@H]2NC(C)=O)[C@@H]2NC(=O)[C@H](NC(=O)[C@@H]4NC(=O)[C@H]4NC(=O)[C@@H](Cc5ccc(c(Cl)c5)O3)NC(=O)[C@H](N)c3ccc(O)c(c3)Oc3cc(O)cc4c3)c3ccc(O)c(c3)-c3c(OC4O[C@H](CO)[C@@H](O)[C@H](O)[C@@H]4O)cc(O)cc3[C@@H](C(=O)O)NC2=O)O[C@H](CO)[C@@H](O)[C@@H]1O (stereo partly drawn) [Teicoplanin] | 89% (inactive)
2 | CN(C)Cc1ccc(S(=O)(=O)n2ccc(/C=C/C(=O)NO)c2)cc1 [Resminostat] | 64.2% (inactive)
3 | C1=N/C2=N/c3ccc(OCCN4CCCC4)c(c3)COC/C=C/COCc3cccc(c3)C(=C1)N2 [Pacritinib (SB1518)] | 22.2% (inactive)
4 | COc1ccc(CN(C(=O)[C@@H](N)Cc2c(C)cc(C(N)=O)cc2C)[C@@H](C)c2ncc(-c3ccccc3)[nH]2)cc1C(=O)O [Eluxadoline] | 97.4% (inactive)
5 | O=C(NC[C@H]1CN(c2ccc(N3CCOCC3=O)cc2)C(=O)O1)c1ccc(Cl)s1 [Rivaroxaban] | 110% (inactive)
6 | N.N.O=C([O-])C[O-].[Pt+2] [Nedaplatin] | 87% (inactive)
7 | N#C[C@@H]1CCCN1C(=O)CNC12CC3CC(CC(O)(C3)C1)C2 [Vildagliptin (LAF-237)] | 103% (inactive)
8 | O[C@@H](COc1cccc2ncccc12)CN1CCN(C2c3ccccc3[C@@H]3[C@H](c4ccccc42)C3(F)F)CC1 (stereo partly drawn) | 75.2% (inactive)
9 | CC[C@@H]1C(=O)N(C)c2cnc(Nc3ccc(C(=O)N[C@H]4CC[C@H](N5CCN(CC6CC6)CC5)CC4)cc3OC)nc2N1C(C)C [Volasertib (BI 6727)] | 29.3% (inactive)
10 | CO[C@@]1(NC(=O)CSC[C@@H](N)C(=O)O)C(=O)N2C(C(=O)O)=C(CSc3nnnn3C)CS[C@@H]21 [Cefminox Sodium] | 110% (inactive)
11 | Cc1cc(C)c2c(c1)[C@@H](N(Cc1cc(C(F)(F)F)cc(C(F)(F)F)c1)c1nnn(C)n1)CCCN2C[C@H]1CC[C@H](C(=O)O)CC1 | 88.1% (inactive)
12 | C#CCN[C@@H]1CCc2ccccc21 [Rasagiline Mesylate] | 98.1% (inactive)
13 | C[C@H]1CN(C[C@H](Cc2ccccc2)C(=O)NCC(=O)O)CC[C@@]1(C)c1cccc(O)c1 [Alvimopan dihydrate] | 104% (inactive)
14 | CN1CCN(CCOc2cc(OC3CCOCC3)c3c(Nc4c(Cl)ccc5c4OCO5)ncnc3c2)CC1 [Saracatinib (AZD0530)] | 38.7% (inactive)
15 | COc1nc2ccc(Br)cc2cc1[C@@H](c1ccccc1)[C@@](O)(CCN(C)C)c1cccc2ccccc12 [Bedaquiline] | 114% (inactive)
16 | COc1nc2ccc(Br)cc2cc1[C@@H](c1ccccc1)[C@@](O)(CCN(C)C)c1cccc2ccccc12 [Bedaquiline fumarate] | 111% (inactive)
17 | Cc1cn(-c2cc(NC(=O)c3ccc(C)c(Nc4nccc(-c5cnccn5)n4)c3)cc(C(F)(F)F)c2)cn1 [Radotinib] | 34.8% (inactive)
18 | C[N+](C)(C)CCO.O=C([O-])C(O)C(O)C(=O)O (stereo not drawn) [Choline bitartrate] | 97.1% (inactive)
19 | C[C@H](NC(=O)[C@@H](Cc1ccc2ccccc2c1)NC(=O)[C@@H](C)N)C(=O)N[C@@H](Cc1c[nH]c2ccccc12)C(=O)N[C@H](Cc1ccccc1)C(=O)N[C@@H](CCCCN)C(N)=O | 97.6% (inactive)
20 | Cn1ncc(Cl)c1-c1cc(C(=O)N[C@H](CN)Cc2cccc(F)c2)sc1Cl | 52.8% (inactive)
21 | CN(C)N(C)C(=O)[C@@]1(Cc2ccccc2)CCCN(C(=O)[C@@H](Cc2c[nH]c3ccccc23)NC(=O)C(C)(C)N)C1 [Anamorelin] | 97% (inactive)
22 | CN1CCc2nc(C(=O)N[C@@H]3C[C@@H](C(=O)N(C)C)CC[C@@H]3NC(=O)C(=O)Nc3ccc(Cl)cn3)sc2C1 [Edoxaban tosylate Monohydrate] | 124% (inactive)
23 | CN1CCc2nc(C(=O)N[C@@H]3C[C@@H](C(=O)N(C)C)CC[C@@H]3NC(=O)C(=O)Nc3ccc(Cl)cn3)sc2C1 [Edoxaban] | 115% (inactive)
24 | Cc1ccccc1-c1cc(N2CCN(C)CC2)ncc1N(C)C(=O)C(C)(C)c1cc(C(F)(F)F)cc(C(F)(F)F)c1 [Netupitant] | 114% (inactive)
25 | CC(=O)Oc1c(C)c(C)c2c(c1C)CCC(C)(CCC[C@H](C)CCC[C@H](C)CCCC(C)C)O2 (stereo partly drawn) [Vitamin E Acetate] | 116% (inactive)
26 | CC(=O)Oc1ccccc1C(=O)O.CC(=O)Oc1ccccc1C(=O)O.NC(N)=O [Carbasalate Calcium] | 90.3% (inactive)
27 | CNS(=O)(=O)C[C@H]1CC[C@H](N(C)c2[nH]cnc3nccc2-3)CC1 | 102% (inactive)

Row | Compound | HSV-1 infection
28 | Cc1cc(S(=O)(=O)O)c2c(C)ccc(C(C)C)cc1-2 [Sodium gualenate] | 93% (inactive)
29 | COc1ccc(C[C@@H]2c3cc(OC)c(OC)cc3CC[N@+]2(C)CCC(=O)OCCCCCOC(=O)CC[N@@+]2(C)CCc3cc(OC)c(OC)cc3[C@H]2Cc2ccc(OC)c(OC)c2)cc1OC [Cisatracurium Besylate] | 90.4% (inactive)
30 | NC(=O)[C@@H]1CC[C@@H]2CN1C(=O)N2OS(=O)(=O)O [Avibactam sodium] | 116% (inactive)
31 | CN(C)c1ccc2nc3ccc(=[N+](C)C)cc-3sc2c1 [Methylene Blue] | 3.01% (active)
32 | COc1cc(S(=O)(=O)O)ccc1O [Sulfogaiacol] | 93.8% (inactive)
33 | N#CC1(c2ccc(NC(=O)c3cccnc3NCc3ccncc3)cc2)CCCC1 | 91.6% (inactive)
34 | CCCCc1nc2cc(/C=C/C(=O)NO)ccc2n1CCN(CC)CC [Pracinostat (SB939)] | 44.1% (inactive)
35 | C[C@@H](O)[C@@H]1NC(=O)[C@H](CCCCN)NC(=O)[C@@H](Cc2c[nH]c3ccccc23)NC(=O)[C@H](Cc2ccccc2)NC(=O)[C@@H](NC(=O)[C@H](N)Cc2ccccc2)CSSC[C@@H](C(=O)N[C@H](CO)[C@@H](C)O)NC1=O [Octreotide Acetate] | 93.8% (inactive)
36 | CC1=NN(c2ccc(C)c(C)c2)C(=O)/C1=N\Nc1cccc(-c2cccc(C(=O)O)c2)c1O [Eltrombopag Olamine] | 99% (inactive)
37 | CC1=NN(c2ccc(C)c(C)c2)C(=O)/C1=N\Nc1cccc(-c2cccc(C(=O)O)c2)c1O [Eltrombopag] | 82.4% (inactive)
38 | CS(=O)(=O)n1cc2c(n1)CN([C@H]1CO[C@H](c3cc(F)ccc3F)[C@@H](N)C1)C2 [Omarigliptin (MK-3102)] | 106% (inactive)
39 | CCCCCCCCCCCCCCCCOc1nc2ccc(C)cc2c(=O)o1 [Cetilistat] | 103% (inactive)
40 | CCOc1cc2ncc(C#N)c(Nc3ccc(OCc4ccccn4)c(Cl)c3)c2cc1NC(=O)/C=C/CN(C)C [Neratinib (HKI-272)] | 73.4% (inactive)
41 | CC(=O)N1C[C@H](O)C[C@H]1C(=O)O [Oxaceprol] | 97.8% (inactive)
42 | COC[C@H]1C[C@@H](c2nc(-c3ccc4c(c3)COc3cc5c(ccc6nc([C@@H]7CC[C@H](C)N7C(=O)[C@@H](NC(=O)OC)C(C)C)[nH]c65)cc3-4)c[nH]2)N(C(=O)[C@H](NC(=O)OC)c2ccccc2)C1 [Velpatasvir] | 102% (inactive)
43 | CCC/N=C1\S/C(=C\c2ccc(OC[C@H](O)CO)c(Cl)c2)C(=O)N1c1ccccc1C [Ponesimod] | 57.6% (inactive)
44 | CCOc1ccc(Cc2cc([C@]34OC[C@](CO)(O3)[C@@H](O)[C@H](O)[C@H]4O)ccc2Cl)cc1 [Ertugliflozin] | 114% (inactive)
45 | C=C1CC[C@H](O)C/C1=C/C=C1\CCC[C@]2(C)[C@@H]([C@H](C)CCCC(C)(C)O)CC[C@@H]12 [Calcifediol] | 89.7% (inactive)
46 | CCOC(=O)N[C@@H]1CC[C@@H]2[C@@H](C1)C[C@H]1C(=O)O[C@H](C)[C@H]1[C@H]2/C=C/c1ccc(-c2cccc(F)c2)cn1 [Vorapaxar] | 113% (inactive)
47 | CN[C@@H]1[C@@H](O)[C@@H](O[C@@H]2[C@@H](O)[C@H](O[C@H]3O[C@H](CN)[C@@H](O)[C@H](O)[C@H]3O)[C@@H](N)C[C@H]2NC(=O)[C@@H](O)CN)OC[C@]1(C)O [Isepamicin Sulphate] | 124% (inactive)
48 | CO/N=C(\C(=O)N[C@@H]1C(=O)N2C(C(=O)[O-])=C(C[n+]3cccc4c3CCC4)CS[C@H]12)c1csc(N)n1 [Cefpirome sulfate] | 108% (inactive)
49 | CC(C)(CO)C(O)C(=O)NCCCO (racemic) [DL-Panthenol] | 94% (inactive)
50 | CNC[C@H](O)[C@@H](O)[C@H](O)[C@H](O)CO.CNC[C@H](O)[C@@H](O)[C@H](O)[C@H](O)CO.O=C([O-])CN(CCN(CC(=O)[O-])CC(=O)O)CCN(CC(=O)[O-])CC(=O)O.[Gd+3] [Gadopentetate Dimeglumine] | 77.6% (inactive)
51 | COc1ccccc1OCCN [Carvedilol EP IMpurity E] | 82.6% (inactive)
52 | CC(C)[C@H]1C(=O)N[C@@H](CCCN=C(N)N)C(=O)NCC(=O)N[C@@H](CC(=O)O)C(=O)N[C@H](Cc2ccccc2)C(=O)N1C | 86.4% (inactive)
53 | CNC(=O)c1ccc2cc([C@@]3(O)CCn4cncc43)ccc2c1 [TAK-700 (Orteronel)] | 58.5% (inactive)

— the supplement of paper PMC11537057
